# Measurements reported in PubChem BioAssay AID1159580 (chemical genetic matrix, 2015).
# Several values for one entry are separate records, joined by “and”; a condition that tells them apart may be missing. Equal entries are not always repeated. About 2,000 (36%) of roughly 5,500 compounds were called active. Another 18% or so got no clear call; they are omitted. This is one part of the list. Unmarked numbers belong to inactive results. Rule as the data show it: active = normalized growth mostly below about 0.91 (no sharp cut-off); inconclusive = no clear call, values can overlap the other calls; inactive = mostly above about 0.92.
# Experiment: chemical genetic growth profiling, strain panel (AID 1159580);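 also: tested at 20 µM; growth read once vehicle control cultures reached saturation at 30 °C; 1 = growth at the plate median or of vehicle wells; lower values mean less growth of the strain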
# Settings: S. cerevisiae deletion strains, growth OD
smiles,measurement,setting,value
C[C@@H]1CC[C@@]23CCC4(C)[C@@](C=CC5[C@@]6(C)CCC(=O)C(C)(C)C6CC[C@]54C)(OC2=O)C3[C@H]1C (stereo not given in full),normalized growth,"locus YAL013W, strain DEP1, hits give low values",1.03
same,normalized growth,"locus YAL021C, strain ccr4, hits give low values",0.998
same,normalized growth,"locus YAL026C, strain drs2, hits give low values",1.01
same,normalized growth,"locus YAL030W, strain snc1, hits give low values",0.998
same,normalized growth,"locus YBL061C, strain skt5, hits give low values",0.994
same,normalized growth,"locus YBR009C, strain hhf1, hits give low values",1.02
same,normalized growth,"locus YBR021W, strain FUR4, hits give low values",1.01
same,normalized growth,"locus YBR023C, strain chs3, hits give low values",1
same,normalized growth,"locus YBR171W, strain sec66, hits give low values",0.99
same,normalized growth,"locus YBR229C, strain ROT2, hits give low values",1.02
same,normalized growth,"locus YBR231C, strain swc5, hits give low values",1.01
same,normalized growth,"locus YBR279W, strain paf1, hits give low values",0.99
same,normalized growth,"locus YCL011C, strain gbp2, hits give low values",1.02
same,normalized growth,"locus YCL016C, strain dcc1, hits give low values",0.981
same,normalized growth,"locus YCL029C, strain bik1, hits give low values",1.03
same,normalized growth,"locus YCL061C, strain MRC1, hits give low values",1.01
same,normalized growth,"locus YCL069W, strain vba3, hits give low values",0.997
same,normalized growth,"locus YCR088W, strain abp1, hits give low values",0.992
same,normalized growth,"locus YDL005C, strain med2, hits give low values",1
same,normalized growth,"locus YDL035C, strain GPR1, hits give low values",1.02
same,normalized growth,"locus YDL040C, strain nat1, hits give low values",0.997
same,normalized growth,"locus YDL074C, strain BRE1, hits give low values",1.01
same,normalized growth,"locus YDL101C, strain DUN1, hits give low values",1.03
same,normalized growth,"locus YDL185W, strain tfp1, hits give low values",0.989
same,normalized growth,"locus YDL192W, strain arf1, hits give low values",1.01
same,normalized growth,"locus YDR001C, strain nth1, hits give low values",0.987
same,normalized growth,"locus YDR069C, strain doa4, hits give low values",1
same,normalized growth,"locus YDR101C, strain arx1, hits give low values",1.01
same,normalized growth,"locus YDR137W, strain rgp1, hits give low values",1.04
same,normalized growth,"locus YDR150W, strain NUM1, hits give low values",1.02
same,normalized growth,"locus YDR159W, strain sac3, hits give low values",1
same,normalized growth,"locus YDR162C, strain NBP2, hits give low values",1.04
same,normalized growth,"locus YDR195W, strain ref2",0.957
same,normalized growth,"locus YDR297W, strain sur2, hits give low values",1.02
same,normalized growth,"locus YDR318W, strain mcm21, hits give low values",1.04
same,normalized growth,"locus YDR334W, strain swr1, hits give low values",0.998
same,normalized growth,"locus YDR335W, strain msn5, hits give low values",1
same,normalized growth,"locus YDR388W, hits give low values",1
same,normalized growth,"locus YDR392W, strain spt3, hits give low values",1.01
same,normalized growth,"locus YDR502C, strain sam2, hits give low values",1.02
same,normalized growth,"locus YEL003W, strain gim4, hits give low values",1.01
same,normalized growth,"locus YEL037C, strain rad23, hits give low values",1.01
same,normalized growth,"locus YEL061C, strain CIN8 (second series), hits give low values",0.99
same,normalized growth,"locus YEL061C, strain CIN8, hits give low values",1.02
same,normalized growth,"locus YER015W, strain faa2, hits give low values",1.01
same,normalized growth,"locus YER016W, strain bim1, hits give low values",0.993
same,normalized growth,"locus YER110C, hits give low values",1.01
same,normalized growth,"locus YER111C, strain swi4, hits give low values",0.995
same,normalized growth,"locus YER155C, strain BEM2 (second series), hits give low values",1.01
same,normalized growth,"locus YER155C, strain BEM2, hits give low values",1.02
same,normalized growth,"locus YER167W, strain BCK2, hits give low values",1.01
same,normalized growth,"locus YFR010W, strain ubp6, hits give low values",1.02
same,normalized growth,"locus YGL078C, strain dbp3, hits give low values",1.01
same,normalized growth,"locus YGL086W, strain mad1, hits give low values",1
same,normalized growth,"locus YGL167C, strain pmr1, hits give low values",0.994
same,normalized growth,"locus YGL173C, strain kem1, hits give low values",1.01
same,normalized growth,"locus YGL227W, strain vid30, hits give low values",0.983
same,normalized growth,"locus YGL240W, strain doc1, hits give low values",1.03
same,normalized growth,"locus YGL248W, strain PDE1, hits give low values",1.02
same,normalized growth,"locus YGL253W, strain hxk2, hits give low values",1
same,normalized growth,"locus YGR135W, strain pre9, hits give low values",1
same,normalized growth,"locus YGR229C, strain SMI1, hits give low values",1.02
same,normalized growth,"locus YGR252W, strain gcn5, hits give low values",1.02
same,normalized growth,"locus YHR013C, strain ard1, hits give low values",0.986
same,normalized growth,"locus YHR027C, strain rpn1, hits give low values",1.01
same,normalized growth,"locus YHR030C, strain SLT2, hits give low values",1.02 and 0.996
same,normalized growth,"locus YHR079C, strain IRE1 (second series), hits give low values",1.02
same,normalized growth,"locus YHR079C, strain IRE1, hits give low values",1.01
same,normalized growth,"locus YHR094C, strain hxt1, hits give low values",1.11 [resistant] (active)
same,normalized growth,"locus YHR129C, strain ARP1, hits give low values",1.02
same,normalized growth,"locus YHR142W, strain chs7, hits give low values",0.97
same,normalized growth,"locus YHR200W, strain rpn10, hits give low values",1.02
same,normalized growth,"locus YIL066C, strain RNR3, hits give low values",1.03
same,normalized growth,"locus YIL073C, strain SPO22, hits give low values",1
same,normalized growth,"locus YIL125W, strain kgd1, hits give low values",0.992
same,normalized growth,"locus YIR030C, strain dcg1, hits give low values",1.04
same,normalized growth,"locus YJL092W, strain hpr5, hits give low values",0.989
same,normalized growth,"locus YJL095W, strain BCK1 (second series), hits give low values",1
same,normalized growth,"locus YJL095W, strain BCK1, hits give low values",1.04 and 0.991
same,normalized growth,"locus YJL115W, strain asf1, hits give low values",0.993
same,normalized growth,"locus YJL129C, strain trk1, hits give low values",0.98
same,normalized growth,"locus YJL134W, strain LCB3, hits give low values",1.01
same,normalized growth,"locus YJL154C, strain vps35, hits give low values",0.981
same,normalized growth,"locus YJL164C, strain tpk1, hits give low values",1.01
same,normalized growth,"locus YJL166W, strain qcr8, hits give low values",1.01
same,normalized growth,"locus YJL168C, strain set2, hits give low values",1.01
same,normalized growth,"locus YJL187C, strain SWE1 (second series), hits give low values",1.03
same,normalized growth,"locus YJL187C, strain SWE1, hits give low values",0.993
same,normalized growth,"locus YJR043C, strain POL32, hits give low values",1.02
same,normalized growth,"locus YJR066W, strain TOR1, hits give low values",0.953
same,normalized growth,"locus YKL009W, strain mrt4, hits give low values",1.01
same,normalized growth,"locus YKL068W, hits give low values",1.02
same,normalized growth,"locus YKL085W, strain MDH1 (second series), hits give low values",1
same,normalized growth,"locus YKL085W, strain MDH1, hits give low values",1
same,normalized growth,"locus YKL160W, strain elf1, hits give low values",0.999
same,normalized growth,"locus YKR001C, strain vps1, hits give low values",0.977
same,normalized growth,"locus YKR026C, strain gcn3, hits give low values",1
same,normalized growth,"locus YKR091W, strain srl3, hits give low values",0.994
same,normalized growth,"locus YLL001W, strain dnm1, hits give low values",0.982
same,normalized growth,"locus YLL026W, hits give low values",1
same,normalized growth,"locus YLL041C, strain sdh2, hits give low values",1
same,normalized growth,"locus YLR027C, strain aat2, hits give low values",1.02
same,normalized growth,"locus YLR039C, strain RIC1, hits give low values",1.05
same,normalized growth,"locus YLR058C, strain SHM2, hits give low values",1.02
same,normalized growth,"locus YLR102C, strain apc9, hits give low values",1.01
same,normalized growth,"locus YLR113W, strain HOG1, hits give low values",1
same,normalized growth,"locus YLR221C, strain rsa3, hits give low values",0.988
same,normalized growth,"locus YLR258W, strain gsy2, hits give low values",1.01
same,normalized growth,"locus YLR262C, strain YPT6 (second series), hits give low values",1.02
same,normalized growth,"locus YLR262C, strain YPT6, hits give low values",1.07
same,normalized growth,"locus YLR268W, strain sec22, hits give low values",0.995
same,normalized growth,"locus YLR320W, strain mms22, hits give low values",1
same,normalized growth,"locus YLR330W, strain CHS5, hits give low values",1.02
same,normalized growth,"locus YLR342W, strain FKS1 (second series), hits give low values",1.01
same,normalized growth,"locus YLR342W, strain FKS1, hits give low values",1.01
same,normalized growth,"locus YLR357W, strain rsc2, hits give low values",0.991
same,normalized growth,"locus YLR370C, strain arc18, hits give low values",0.996
same,normalized growth,"locus YLR371W, strain rom2, hits give low values",1.1 [resistant] (active)
same,normalized growth,"locus YLR384C, strain iki3, hits give low values",0.989
same,normalized growth,"locus YLR418C, strain cdc73, hits give low values",1.01
same,normalized growth,"locus YML016C, strain PPZ1, hits give low values",1.02
same,normalized growth,"locus YML032C, strain rad52, hits give low values",1.04
same,normalized growth,"locus YML120C, strain ndi1, hits give low values",0.994
same,normalized growth,"locus YML124C, strain tub3, hits give low values",1.02
same,normalized growth,"locus YMR058W, strain fet3, hits give low values",1.01
same,normalized growth,"locus YMR078C, strain ctf18, hits give low values",1.09
same,normalized growth,"locus YMR125W, strain sto1, hits give low values",0.978
same,normalized growth,"locus YMR129W, hits give low values",0.99
same,normalized growth,"locus YMR205C, strain PFK2, hits give low values",0.983
same,normalized growth,"locus YMR223W, strain ubp8, hits give low values",1.04
same,normalized growth,"locus YMR231W, strain pep5, hits give low values",0.993
same,normalized growth,"locus YMR307W, strain GAS1, hits give low values",1.06
same,normalized growth,"locus YNL067W, strain RPL9B, hits give low values",1.02
same,normalized growth,"locus YNL071W, strain lat1, hits give low values",1.01
same,normalized growth,"locus YNL153C, strain GIM3, hits give low values",1.03
same,normalized growth,"locus YNL183C, strain NPR1, hits give low values",0.964
same,normalized growth,"locus YNL209W, strain ssb2, hits give low values",0.988
same,normalized growth,"locus YNL233W, strain BNI4, hits give low values",1.03
same,normalized growth,"locus YNL248C, strain rpa49, hits give low values",1.02
same,normalized growth,"locus YNL250W, strain rad50, hits give low values",1
same,normalized growth,"locus YNL271C, strain bni1, hits give low values",1.01
same,normalized growth,"locus YNL298W, strain CLA4, hits give low values",1.01
same,normalized growth,"locus YNL307C, strain MCK1, hits give low values",1.02
same,normalized growth,"locus YNL322C, strain KRE1 (second series), hits give low values",1
same,normalized growth,"locus YNL322C, strain KRE1, hits give low values",1.01
same,normalized growth,"locus YNR049C, strain mso1, hits give low values",0.994
same,normalized growth,"locus YNR052C, strain pop2, hits give low values",1.02
same,normalized growth,"locus YOL006C, strain TOP1, hits give low values",1
same,normalized growth,"locus YOL012C, strain htz1",1.03
same,normalized growth,"locus YOL147C, strain pex11, hits give low values",1.01
same,normalized growth,"locus YOR001W, strain rrp6, hits give low values",1.02
same,normalized growth,"locus YOR061W, strain CKA2, hits give low values",1.01
same,normalized growth,"locus YOR069W, strain VPS5, hits give low values",1.01
same,normalized growth,"locus YOR070C, strain gyp1, hits give low values",0.995
same,normalized growth,"locus YOR080W, strain dia2, hits give low values",0.996
same,normalized growth,"locus YOR083W, strain WHI5, hits give low values",1.01
same,normalized growth,"locus YOR106W, strain vam3, hits give low values",1
same,normalized growth,"locus YOR136W, strain idh2, hits give low values",1.01
same,normalized growth,"locus YOR144C, strain elg1, hits give low values",1.02
same,normalized growth,"locus YOR184W, strain ser1, hits give low values",1.01
same,normalized growth,"locus YOR231W, strain MKK1, hits give low values",1.01
same,normalized growth,"locus YOR265W, strain rbl2, hits give low values",1.01
same,normalized growth,"locus YOR270C, strain vph1, hits give low values",1.03
same,normalized growth,"locus YOR290C, strain snf2, hits give low values",0.97
same,normalized growth,"locus YOR316C, strain cot1, hits give low values",1.03
same,normalized growth,"locus YPL051W, strain arl3, hits give low values",1.04
same,normalized growth,"locus YPL078C, strain atp4, hits give low values",1.01
same,normalized growth,"locus YPL106C, strain sse1, hits give low values",1.01
same,normalized growth,"locus YPL240C, strain hsp82, hits give low values",0.996
same,normalized growth,"locus YPL256C, strain CLN2, hits give low values",0.987
same,normalized growth,"locus YPR119W, strain clb2, hits give low values",1.02
same,normalized growth,"locus YPR141C, strain kar3, hits give low values",1.04
same,normalized growth,"locus YPR163C, strain tif3, hits give low values",1.01
same,normalized growth,"locus YPR167C, strain met16, hits give low values",1.01
same,normalized growth,"strain wtn01, hits give low values",0.995
